# Structures can show the parent of a compound that is named as a salt.
# Tests used:
# U-2932 [1] = test: growth inhibition by drug alone (1 - RLU/untreated control) (fraction); higher = stronger inhibition; details: 177Lu-lilotomab satetraxetan 0 ug/ml
# How it was run: (§1)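 RIVA or U-2932 cells, untreated or pretreated 18 h with a radiolabelled anti-CD37 antibody conjugate (~600 MBq/mg; 0.5 µg/ml RIVA, 1 µg/ml U-2932), were washed and seeded at 3,000 cells/well on plates pre-printed with the Selleck Cambridge Cancer Compound library. Doses were 10/100 nM (RIVA) or 10/1,000 nM (U-2932). RealTime-Glo luminescence was read daily from day 3 after 1 h at 37°C. Growth inhibition is 1 − RLU/mean of 48 untreated no-drug wells per plate.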
# U-2932 [2] = test: growth inhibition by drug plus 177Lu-lilotomab satetraxetan (1 - RLU/untreated control) (fraction); higher = stronger inhibition; details: 177Lu-lilotomab satetraxetan 1 ug/ml
# How it was run: as §1
# RIVA [3] = test: as above; details: 177Lu-lilotomab satetraxetan 0.5 ug/ml
# How it was run: as §1
# RIVA [4] = test: growth inhibition by drug alone (1 - RLU/untreated control) (fraction); higher = stronger inhibition; details: 177Lu-lilotomab satetraxetan 0 ug/ml
# How it was run: as §1
Structure (SMILES),"growth inhibition by drug alone (U-2932 [1]; 10 nM, time (day): 3)","growth inhibition by drug alone (U-2932 [1]; 10 nM, time (day): 4)","growth inhibition by drug alone (U-2932 [1]; 10 nM, time (day): 5)","growth inhibition by drug alone (U-2932 [1]; 10 nM, time (day): 6)","growth inhibition by drug alone (U-2932 [1]; 1000 nM, time (day): 3)","growth inhibition by drug alone (U-2932 [1]; 1000 nM, time (day): 4)","growth inhibition by drug alone (U-2932 [1]; 1000 nM, time (day): 5)","growth inhibition by drug alone (U-2932 [1]; 1000 nM, time (day): 6)","growth inhibition by drug plus 177Lu-lilotomab satetraxetan (U-2932 [2]; 10 nM, time (day): 3)","growth inhibition by drug plus 177Lu-lilotomab satetraxetan (U-2932 [2]; 10 nM, time (day): 4)","growth inhibition by drug plus 177Lu-lilotomab satetraxetan (U-2932 [2]; 10 nM, time (day): 5)","growth inhibition by drug plus 177Lu-lilotomab satetraxetan (U-2932 [2]; 10 nM, time (day): 6)","growth inhibition by drug plus 177Lu-lilotomab satetraxetan (U-2932 [2]; 1000 nM, time (day): 3)","growth inhibition by drug plus 177Lu-lilotomab satetraxetan (U-2932 [2]; 1000 nM, time (day): 4)","growth inhibition by drug plus 177Lu-lilotomab satetraxetan (U-2932 [2]; 1000 nM, time (day): 5)","growth inhibition by drug plus 177Lu-lilotomab satetraxetan (U-2932 [2]; 1000 nM, time (day): 6)","growth inhibition by drug plus 177Lu-lilotomab satetraxetan (RIVA [3]; 10 nM, time (day): 3)","growth inhibition by drug plus 177Lu-lilotomab satetraxetan (RIVA [3]; 10 nM, time (day): 4)","growth inhibition by drug plus 177Lu-lilotomab satetraxetan (RIVA [3]; 10 nM, time (day): 5)","growth inhibition by drug plus 177Lu-lilotomab satetraxetan (RIVA [3]; 10 nM, time (day): 6)","growth inhibition by drug plus 177Lu-lilotomab satetraxetan (RIVA [3]; 100 nM, time (day): 3)","growth inhibition by drug plus 177Lu-lilotomab satetraxetan (RIVA [3]; 100 nM, time (day): 4)","growth inhibition by drug plus 177Lu-lilotomab satetraxetan (RIVA [3]; 100 nM, time (day): 5)","growth inhibition by drug plus 177Lu-lilotomab satetraxetan (RIVA [3]; 100 nM, time (day): 6)","growth inhibition by drug alone (RIVA [4]; 10 nM, time (day): 3)","growth inhibition by drug alone (RIVA [4]; 10 nM, time (day): 4)","growth inhibition by drug alone (RIVA [4]; 10 nM, time (day): 5)","growth inhibition by drug alone (RIVA [4]; 10 nM, time (day): 6)","growth inhibition by drug alone (RIVA [4]; 100 nM, time (day): 3)","growth inhibition by drug alone (RIVA [4]; 100 nM, time (day): 4)","growth inhibition by drug alone (RIVA [4]; 100 nM, time (day): 5)","growth inhibition by drug alone (RIVA [4]; 100 nM, time (day): 6)"
C[C@@H](N)[C@H]1CC[C@H](C(=O)Nc2ccncc2)CC1,-0.00242,-0.0313,-0.0598,-0.119,-0.0269,-0.0273,-0.115,-0.0522,-0.0365,0.0334,0.0633,0.082,-0.014,0.0434,0.0766,0.194,0.59,0.588,0.605,0.619,0.339,0.452,0.463,0.469,,,,,,,,
C[C@]12CC[C@H](O)CC1=CC[C@@H]1[C@@H]2CC[C@]2(C)C(c3cccnc3)=CC[C@@H]12 [Abiraterone (CB-7598)],0.158,0.102,-0.102,-0.0433,0.0352,-0.0224,-0.154,-0.164,0.0329,0.0754,0.164,0.196,-0.00601,0.0151,0.0665,0.163,0.487,0.574,0.591,0.595,0.305,0.41,0.407,0.425,,,,,,,,
CCOc1cc2ncc(C#N)c(Nc3ccc(OCc4ccccn4)c(Cl)c3)c2cc1NC(=O)/C=C/CN(C)C [Neratinib (HKI-272)],-0.0556,-0.0442,-0.0146,0.0157,-0.0267,-0.00012,-0.0352,-0.0269,-0.0172,-0.00319,0.0327,0.194,-0.0673,0.003,0.00224,0.0815,0.358,0.498,0.529,0.541,0.367,0.422,0.425,0.419,-0.145,-0.144,-0.165,-0.233,-0.0145,-0.0628,-0.098,-0.14
COc1ccc(C2CC(c3ccccc3)=NN2c2ccc(S(N)(=O)=O)cc2)cc1 (centres undefined),0.0454,0.0281,-0.0412,-0.122,-0.0544,0.00397,-0.0999,-0.129,0.0153,0.0306,0.0246,0.0751,-0.0784,0.0449,-0.00789,0.0654,0.344,0.49,0.534,0.554,0.412,0.495,0.491,0.476,-0.0673,-0.122,-0.182,-0.683,-0.196,-0.182,-0.21,-0.396
CN(Cc1cnc2nc(N)nc(N)c2n1)c1ccc(C(=O)N[C@@H](CCC(=O)O)C(=O)O)cc1 [Abitrexate (Methotrexate)],-0.0461,-0.0435,-0.0522,-0.0907,0.866,0.93,0.956,0.968,-0.123,-0.083,-0.0233,0.0372,0.851,0.924,0.957,0.972,0.364,0.489,0.508,0.521,0.452,0.49,0.483,0.457,,,,,,,,
O=C(c1ccc(OCCN2CCCCC2)cc1)c1c(-c2ccc(O)cc2)sc2cc(O)ccc12 [Evista (Raloxifene Hydrochloride)],0.0697,0.04,-0.0859,-0.131,-0.0629,-0.0257,-0.102,-0.132,-0.0103,0.0219,0.0239,0.0818,-0.103,0.0136,-0.0473,-0.104,0.368,0.48,0.511,0.525,0.425,0.482,0.477,0.447,,,,,,,,
COc1ccc(CCN2CCN(CCCc3ccccc3)CC2)cc1OC,0.0269,-0.00972,-0.0184,-0.287,-0.032,-0.091,-0.153,-0.298,-0.0743,-0.0209,0.0479,0.0237,0.0208,0.0062,0.0376,0.127,,,,,,,,,,,,,,,,
COc1ccc(CCN(C)CCCOc2ccc(S(=O)(=O)c3c(C(C)C)n(C)c4ccccc34)cc2)cc1OC,0.0869,0.0667,0.0917,-0.0299,0.0603,0.0699,-0.0056,-0.132,0.0456,0.0938,0.156,0.171,0.135,0.145,0.18,0.298,0.605,0.642,0.664,0.661,0.48,0.536,0.542,0.544,,,,,,,,
Cc1cn(-c2cc(NC(=O)c3ccc(C)c(Nc4nccc(-c5cccnc5)n4)c3)cc(C(F)(F)F)c2)cn1 [Nilotinib (AMN-107)],0.0488,0.0185,-0.0493,-0.187,-0.0166,0.0185,-0.0481,-0.136,-0.0417,-0.0287,-0.0436,0.0203,-0.141,-0.0418,-0.0875,-0.155,0.372,0.516,0.522,0.537,0.362,0.471,0.491,0.466,,,,,,,,
CC(=O)Nc1cccc(-n2c(=O)n(C3CC3)c(=O)c3c(Nc4ccc(I)cc4F)n(C)c(=O)c(C)c32)c1,0.103,0.0992,0.0497,0.109,0.311,0.328,0.215,0.243,0.124,0.133,0.11,0.234,0.319,0.326,0.258,0.328,0.463,0.488,0.477,0.465,0.507,0.487,0.455,0.407,,,,,,,,
CC[C@H]1OC(=O)[C@H](C)[C@@H](O[C@H]2C[C@@](C)(OC)[C@@H](O)[C@H](C)O2)[C@H](C)[C@@H](O[C@@H]2O[C@H](C)C[C@H](N(C)C)[C@H]2O)[C@](C)(O)C[C@@H](C)CN(C)[C@H](C)[C@@H](O)[C@]1(C)O [Azithromycin (Zithromax)],0.204,0.13,0.0304,-0.0338,0.0821,0.11,0.0532,-0.0307,0.138,0.178,0.198,0.299,0.0676,0.168,0.163,0.224,0.526,0.619,0.633,0.639,0.499,0.586,0.576,0.561,,,,,,,,
COc1ccc(C2=N[C@@H](c3ccc(Cl)cc3)[C@@H](c3ccc(Cl)cc3)N2C(=O)N2CCNC(=O)C2)c(OC(C)C)c1 [Nutlin-3],-0.04,-0.0423,-0.094,-0.287,-0.0802,-0.0948,-0.145,-0.237,-0.0474,0.00784,0.0366,0.0903,-0.00272,-0.0242,0.00355,0.11,0.386,0.472,0.502,0.521,0.328,0.467,0.479,0.496,,,,,,,,
Cc1nc(-c2ccc(OCC(C)C)c(C#N)c2)sc1C(=O)O [Febuxostat (Uloric)],0.06,0.0554,0.0252,-0.0354,0.00138,0.0444,-0.00425,-0.214,0.0457,0.0731,0.0564,0.0873,-0.0156,0.0704,0.0056,-0.0613,0.368,0.506,0.513,0.525,0.42,0.463,0.463,0.45,0.0707,0.00437,-0.101,-0.473,0.158,0.082,0.0362,-0.046
CC(C)C[C@H](NC(=O)[C@H](Cc1ccccc1)NC(=O)c1cnccn1)B(O)O [Bortezomib (Velcade)],0.965,0.971,0.976,0.978,0.985,0.984,0.985,0.985,0.952,0.967,0.976,0.98,0.986,0.987,0.986,0.988,0.955,0.969,0.976,0.98,0.989,0.989,0.989,0.99,0.923,0.946,0.958,0.96,0.978,0.978,0.978,0.976
O=C(/C=C/C#Cc1cccc(NS(=O)(=O)c2ccccc2)c1)NO [Oxamflatin],0.0723,0.054,0.00482,-0.0197,0.851,0.808,0.766,0.702,-0.0134,0.0236,0.0539,0.158,0.941,0.947,0.958,0.96,0.518,0.564,0.59,0.607,0.726,0.683,0.691,0.686,0.0849,0.0278,0.0468,0.0353,0.675,0.482,0.435,0.389
CC(C)C[C@@H](C(=O)N[C@H](C(=O)OC1CCCC1)c1ccccc1)[C@H](O)C(=O)NO [Tosedostat (CHR2797)],0.0666,0.0228,-0.0512,-0.123,-0.142,-0.112,-0.102,-0.0781,0.00927,0.0682,0.108,0.162,-0.0889,-0.0223,0.0204,0.176,0.571,0.596,0.613,0.62,0.559,0.591,0.602,0.604,,,,,,,,
COc1cc2c(cc1O)CC[C@@H]1[C@@H]2CC[C@]2(C)[C@@H](O)CC[C@@H]12 [2-Methoxyestradiol],-0.0505,-0.0559,-0.104,-0.0895,0.719,0.771,0.777,0.788,-0.116,-0.0531,0.00475,0.11,0.704,0.761,0.783,0.814,0.476,0.534,0.548,0.552,0.308,0.401,0.422,0.439,,,,,,,,
O=c1cc(-c2cccc3c2Sc2ccccc2S3)oc(N2CCOCC2)c1,-0.0795,-0.0657,-0.0216,0.0484,-0.0815,-0.0342,-0.0721,-0.125,-0.0246,-0.00365,0.0233,0.166,-0.108,-0.0389,-0.0219,0.0537,0.36,0.504,0.522,0.526,0.335,0.399,0.405,0.382,,,,,,,,

# Reference: the supplement of paper PMC6897291
